From PubChem BioAssay (NCI)
Compounds without any hit were thinned out: in the full panel of roughly 83,000, 20% have a hit.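 Cell lines were cultured in 96-well plates, exposed to a single compound concentration, and assessed for percent growth 48 hours later.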 Values without a mark were called inactive. Calls of active or inactive are those of the source.

Tested on: SR leukemia
Experiment: NCI-60 one-dose screen, 48 h (100 = growth as untreated, 0 = no growth, -100 = all killed)
Conditions: 10 µM unless noted
Protocol: Growth inhibition of the SR human tumor cell line is measured as a screen for anti-cancer activity. Cells are grown in 96 well plates and exposed to the test compound for 48 hours. Compounds are tested at a single concentration, which is 10^-5 M for most compounds. The reported endpoint is percent growth (GI% or GIPRCNT), where numbers from 0 - 100% represent growth inhibition, and numbers from -100% - 0 represent cell death. For example, a value of 40 represents 60% growth inhibition. A value of 0 means no net growth occurred over the course of the experiment. A value of -40 indicates 40% of cells at the beginning of the experiment died by the end of the experiment. A value of -100 means all cells are dead at the end of the experiment.
NCI-60 Human Tumor Cell Lines Screen was performed using the standard one-dose NCI protocol, which is described in more detail at https://dtp.cancer.gov/discovery_development/nci-60/default.htm.
Compounds with GIPRCNT values below 10 were considered active. Activity score was based on GIPRCNT using the following formula: […]
Score is 0 for GIPRCNT values of 100 or above, 50 for GIPRCNT values of 0, and 100 for GIPRCNT values of -100.

SMILES	growth
CC(C)NC(=O)c1cc(-c2ccc(NC(=O)Nc3ccc(F)cc3)cc2)nc2cccnc12	94.3%
Brc1ccc(-c2cc(-c3ccc4c(c3)OCCO4)n[nH]2)s1	17.7%
COc1cc2cc(Oc3ccc(NC(=O)Nc4ccc(F)c(C(F)(F)F)c4)cc3)c(C)nc2cc1OCCN(C)C	1.94% (active)
COc1ccc([C@H]2C(=O)N(c3cc(OC)c(OC)c(OC)c3)[C@@H]2c2ccc(OC)c(O)c2)cc1	11.4%
C#CCOc1ccc(/C=N/Nc2nc(-c3ccc(OC)cc3)cs2)cc1	47%
FC(F)(F)c1cc(Br)cc(-c2cc(-c3ccc4c(c3)OCCO4)[nH]n2)c1	20.8%
CC1(C)CC[C@]23CC[C@]4(C)[C@H](CC[C@@H]5[C@@]6(C)CC[C@H](N)C(C)(C)[C@@H]6CC[C@]54C)[C@H]2[C@H]1OC3	-22.5% (active)
O=C1Nc2ccccc2/C1=C/c1ccc(OCC(=O)c2ccccc2)cc1	101%
C(=N\Nc1nc(N/N=C/c2ccc3c(c2)OCO3)nc(N2CCCCC2)n1)/c1ccc2c(c1)OCO2	0.113% (active)
CSc1ccc(/C(=N/N=C(N)N)c2ccc(Cl)cc2)cc1	-15.7% (active)
NS(=O)(=O)c1nnc(/N=C/c2c(O)[nH]c3ccccc23)s1	98.3%
COc1cc(OC)cc(-c2cc(-c3c[nH]c4ccccc34)nc(-c3c[nH]c4ccccc34)c2C#N)c1	81.3%
N#Cc1nc(-c2ccc(Cl)cc2)oc1N1CCC(S(=O)(=O)N2CCOCC2)CC1	88.6%
CCOC(=O)C(=O)Nc1ccc2c(ccn2C(=O)c2cccc(F)c2)c1	96.3%
CN1CCC[C@]2(C)[C@H]3CC[C@@H]4[C@@H]5[C@H]6OC[C@@]5(CCC6(C)C)CC[C@@]4(C)[C@]3(C)CC[C@H]2C1(C)C	5.47% (active)
O=C1/C(=C/c2cc(F)cc(F)c2)Cc2cc3c(cc21)OCO3	18.4%
O=C(Nc1ccc(N2CCOCC2)cc1)Nc1ccc2c(ccn2C(=O)c2cccc(F)c2)c1	71.8%
CC1=C(C)C(=O)C(Nc2cccc(C(=O)OC(C)(C)C)c2)=C(Cl)C1=O	16.3%
O=C(Nc1ccc(N=Cc2c(O)[nH]c3ccccc23)cc1)Nc1ccc(S(=O)(=O)Nc2ncccn2)cc1	96.4%
CCS(=O)(=O)Nc1ccc(C(=O)CC2(O)C(=O)Nc3ccccc32)cc1 (stereo not given)	99.2%

SMILES	growth
NCCNC(=O)c1cccc(COc2ccccc2NC(=O)c2cc(Br)c(Br)[nH]2)c1	8.3% (active)
NC(N)=NS(=O)(=O)c1ccc(N=Nc2c(N)nn(-c3ccc([N+](=O)[O-])cc3[N+](=O)[O-])c2N)cc1	107%
Brc1ccc2[nH]cc(-c3nn4cc(-c5nccs5)nc4s3)c2c1	45.2%
CN1CCN(CC#CCn2c3c(c4ccccc42)C[C@]2(C)[C@H]4CC=C5[C@@H]6CC(C)(C)CC[C@]6(C(=O)N6CCOCC6)CC[C@@]5(C)[C@]4(C)CC[C@H]2C3(C)C)CC1	-4.82% (active)
CC1=C(C)C(=O)C(Nc2ccc3c(c2)OCO3)=C(Br)C1=O	56.9%
N#Cc1c(-c2cccs2)cc(-c2cnccn2)nc1SCC(=O)N/N=C/c1ccncc1	93.6%
O=C(CCCCCCNC(=O)c1csc(Br)n1)NO	23.9%
O=C1C(N2CCN(c3ccccc3)CC2)=C(Cl)C(=O)c2ncccc21	3.69% (active)
C[C@H]1OCC2(CCN(c3cnc(C(=O)Nc4cc(F)cc5cccnc45)cn3)CC2)[C@H]1N	-0.453% (active)
COc1cc(-c2nc(-c3ccccc3)[nH]c2-c2ccnc(NCCCNS(=O)(=O)c3cccc(F)c3)n2)ccc1F	77.1%
N#Cc1c(-c2cccs2)cc(-c2cnccn2)nc1SCC(=O)N/N=C/c1ccccc1	55.9%
N#Cc1c(-c2ccc(Br)cc2)cc(-c2c[nH]c3ccccc23)nc1N	25.4%
Cc1[nH]c(C(=O)Nc2ccc(S(=O)(=O)N3CCCCC3)cc2OCCOCCOCCOCCOCCOCCOCCOCCOCCOc2cc(S(=O)(=O)N3CCCCC3)ccc2NC(=O)c2[nH]c(C)c3c2CCCCC3=O)c2c1C(=O)CCCC2	10.9%
CCc1cc2c(cc1Cl)nc1c(=O)[nH]c(=O)nc-1n2CCOCC(C)(C)C	35.8%
O=C(/C=C/c1cccc(C(F)(F)F)c1)Nc1cccc(C(F)(F)F)c1	68.6%
CN1CCN(c2ccc(Nc3nc(NCCCNS(=O)(=O)c4cccc5ccccc45)c4sccc4n3)cc2)CC1	4.12% (active)
CCN(CC)c1ccc(/C=N/NC(=O)c2ccc(S(N)(=O)=O)cc2)cc1	14.1%
Cc1ccc2c(n1)C(=O)C(Cl)=C(Nc1ccc(C(=O)OC(C)(C)C)cc1)C2=O	-11.5% [9.25 µM] (active)
O=S(=O)(Oc1ccc(-c2cn3ccoc3n2)cc1)c1cccc(C(F)(F)F)c1	100%
N#C/C(=N\Nc1ccc(F)cc1)C(=O)Nc1cc(-c2ccccc2)nn1-c1ccccc1	24.1%
